One test has as its system JEG-3. The experiment in a line: Primary qHTS to identify gynecologic anti-cancer compounds using libraries of approved drugs and bioactive compounds (AID 1345084). Note: nearly all actives have a fitted effect of over 55% in size. As to conditions: Gynecologic cancer cell panel viability, ATPlite luminescence, 48 h; series mostly up to 57.5 µM. Put shortly:
(§1)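 ATP-based viability (ATPlite), 1,000 cells/well, 16 h pre-incubation, 48 h compound at 37 C, 5% CO2, 15 min RT before read.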

In a further test the test system is OV90. Described as above. As to conditions: Gynecologic cancer cell panel viability, ATPlite luminescence, 48 h; series mostly up to 57.5 µM. The essentials: as §1
The next test relates to PA-1. The description is as above. As to conditions: Gynecologic cancer cell panel viability, ATPlite luminescence, 48 h; series mostly up to 57.5 µM. Put shortly:
as §1

For the next test, the system named is SKOV3. The test is described as above. As to conditions: Gynecologic cancer cell panel viability, ATPlite luminescence, 48 h; series mostly up to 57.5 µM. Put shortly:
as §1

The test system of a further test is Tov-21-G. The test is described as above. As to conditions: Gynecologic cancer cell panel viability, ATPlite luminescence, 48 h; series mostly up to 57.5 µM. The essentials:
as §1

The next test relates to Tov112D. The test is described as above. As to conditions: Gynecologic cancer cell panel viability, ATPlite luminescence, 48 h; series mostly up to 57.5 µM. Put shortly: as §1
Test [1] is described as follows: Drug repurposing screens with cells derived from glioblastoma tumor samples (AID 1345199). Note: nearly all actives have a fitted effect of over 40% in size. Note: potency is the fitted concentration of half-maximal effect. As to conditions: GBM patient neurospheres viability, ATP luminescence, 48 h. Put shortly: (§2)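 Four patient lines of CD133+ GBM neurospheres were screened at several concentrations; hits were retested in those lines plus three slower-growing GBM lines, using 48-hour treatment and ATP-based viability.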

The next test relates to astro. The description is as above. As to conditions: viability, ATP luminescence, 48 h; series mostly up to 45.9 µM. Put shortly:
as §2

The mark [2] stands for this setting: at 45.9 µM (top of the series), tumour line B.
[3] abbreviates: at 45.9 µM (top of the series), tumour line D.
[4] abbreviates: at 46 µM (top of the series), tumour line A.
Setting [5] is: at 46.1 µM (top of the series), tumour line C.

SMILES strings stand for the structures. Inconclusive results are not listed. Values without a mark were called inactive. Calls of active or inactive are those of the source. Calls come from the whole dose curve; as a rule, active = well fitted curve in the direction sought with a large enough effect; inconclusive = small, poorly fitted or top-dose-only effect, or another doubt; inactive = no such curve, though single readings can be large; an effect the other way counts as inactive or inconclusive.
% is set by controls: 0 for no effect and ±100 for the full control effect.

`COC(=O)[C@@H]1CC2=CC(=O)CC[C@]2(C)[C@@]23O[C@@H]2C[C@@]2(C)[C@@H](CC[C@@]24CCC(=O)O4)[C@H]13`: the Potency entry in the test on JEG-3, with OV90, in the test with PA-1, in the test on SKOV3, with Tov-21-G and in the test on Tov112D was “inactive” in each case. Further, the Potency entry in the test on astro is “inactive”. For the same compound, the activity, negative = cell killing in test [1] (setting [2]) is -3.02%; in test [1] (setting [3]), -20%; in test [1] (setting [4]) it was -25%; in test [1] (setting [5]) it was -18.4%.

On to `Cc1c(C(C)C)c(=O)n(-c2ccccc2)n1C`, for which the Potency entry in the test on JEG-3, in the test with OV90, with PA-1, in the test with SKOV3, with Tov-21-G and with Tov112D was “inactive” each time. Further, in the test on astro, the Potency entry was “inactive”. The activity, negative = cell killing in test [1] (setting [2]) was -4.08%; in test [1] (setting [3]), -9.96%; in test [1] (setting [4]) it was -22.1%; in test [1] (setting [5]), -13.8%.

Regarding `OCc1ccccc1O`, the Potency result with JEG-3, in the test on OV90, in the test with PA-1, in the test on SKOV3, in the test with Tov-21-G and in the test with Tov112D was “inactive” in each case. Further, the Potency result in the test on astro was “inactive”. The activity, negative = cell killing in test [1] (setting [2]) is -10.5%; in test [1] (setting [3]), -12.8%; in test [1] (setting [4]), -23.4%; in test [1] (setting [5]), -1.35%.

As to `O=c1ccc2ccccc2o1`, the Potency entry in the test with JEG-3, in the test with OV90, with PA-1, in the test with SKOV3, in the test on Tov-21-G and in the test on Tov112D was “inactive” in each case. For the same compound, the Potency entry in the test with astro was “inactive”. Besides, the activity, negative = cell killing was -10.7% in test [1] (setting [2]), -11.2% in test [1] (setting [3]), -35.1% in test [1] (setting [4]) and 13.9% in test [1] (setting [5]).

For `CCOC(=O)n1ccn(C)c1=S`, the Potency entry in the test with JEG-3, with OV90, in the test on PA-1, with SKOV3, in the test on Tov-21-G and with Tov112D was “inactive” throughout. Further, the Potency result in the test on astro is “inactive”. For the same compound, the activity, negative = cell killing in test [1] (at 20 µM (top of the series), tumour line C) was 6.23%; in test [1] (at 21.2 µM (top of the series), tumour line B) it was -8.85%; in test [1] (at 21.2 µM (top of the series), tumour line D) it was 1.59%; in test [1] (at 21.3 µM (top of the series), tumour line A) it was -18.4%.

On to `C[C@H](CCC(=O)O)[C@H]1CC[C@H]2[C@@H]3C(=O)C[C@@H]4CC(=O)CC[C@]4(C)[C@H]3CC(=O)[C@]12C`, for which the Potency entry in the test on JEG-3, in the test with OV90, in the test with PA-1, in the test on SKOV3, in the test with Tov-21-G and in the test on Tov112D was “inactive” throughout. Further, the Potency result with astro was “inactive”. Further, the activity, negative = cell killing is -0.788% in test [1] (setting [2]), -14.6% in test [1] (setting [3]), -2.78% in test [1] (setting [4]) and 3.71% in test [1] (setting [5]).

Take `CC[N+](CC)(CCNC(=O)C(=O)NCC[N+](CC)(CC)Cc1ccccc1Cl)Cc1ccccc1Cl`: the Potency result with JEG-3, with OV90, in the test on PA-1, with SKOV3, in the test with Tov-21-G and with Tov112D was “inactive” throughout. Moreover, the Potency result with astro was “inactive”. The activity, negative = cell killing in test [1] (setting [2]) was -6.34%; in test [1] (setting [3]) it was -19.6%; in test [1] (setting [4]) it was -23.4%; in test [1] (setting [5]), 15.3%.

As to `CC(Cc1ccccc1)(NC(=O)CN)c1ccccc1` (centres undefined), the Potency result in the test with JEG-3, in the test with OV90, in the test on PA-1, in the test on SKOV3, in the test with Tov-21-G and in the test with Tov112D was “inactive” throughout. For the same compound, the Potency entry in the test with astro is “inactive”. For the same compound, the activity, negative = cell killing in test [1] (setting [2]) was -9.21%; in test [1] (setting [3]), 3.89%; in test [1] (setting [5]), -26.6%. The Potency in test [1] (tumour line A) is 20 µM (active).

`Cc1onc(-c2c(Cl)cccc2Cl)c1C(=O)N[C@@H]1C(=O)N2[C@@H]1SC(C)(C)[C@@H]2C(=O)O`: the Potency result with JEG-3, in the test on OV90, with PA-1, in the test on SKOV3, in the test with Tov-21-G and in the test on Tov112D was “inactive” throughout. Moreover, in the test with astro, the Potency result was “inactive”. Further, the activity, negative = cell killing in test [1] (setting [2]) was -4.57%; in test [1] (setting [3]), -12.2%; in test [1] (setting [4]), -8.27%; in test [1] (setting [5]), 12.2%.

For `NCCC(O)(P(=O)(O)O)P(=O)(O)O`, the Potency result in the test with JEG-3, in the test with OV90, in the test on PA-1, in the test with SKOV3, in the test on Tov-21-G and with Tov112D was “inactive” each time. Besides, the Potency result with astro is “inactive”. Further, the activity, negative = cell killing in test [1] (setting [2]) was -6.03%; in test [1] (setting [3]) it was -13.5%; in test [1] (setting [4]) it was -19.5%; in test [1] (setting [5]), -12.2%.

Turning to `Cc1cccn2c(=O)c(-c3nnn[nH]3)cnc12`, the Potency result with JEG-3, with OV90, in the test on PA-1, with SKOV3, with Tov-21-G and with Tov112D was “inactive” in each case. For the same compound, the Potency result in the test on astro was “inactive”. The activity, negative = cell killing in test [1] (setting [2]) was -8.75%; in test [1] (setting [3]), -11.1%; in test [1] (setting [4]), -23.8%; in test [1] (setting [5]), -18.6%.

As to `N[C@@H](CCC(=O)N[C@@H](CS)C(=O)NCC(=O)O)C(=O)O`, the Potency result in the test with JEG-3, in the test on OV90, with PA-1, in the test with SKOV3, with Tov-21-G and with Tov112D was “inactive” throughout. Further, in the test with astro, the Potency result is “inactive”. Further, the activity, negative = cell killing in test [1] (setting [2]) is -10.5%; in test [1] (setting [3]) it was -6.47%; in test [1] (setting [4]), -29.7%; in test [1] (setting [5]), 10.6%.

For `Cc1ccc(Nc2c(F)cccc2Cl)c(CC(=O)O)c1`, the Potency result in the test with JEG-3, in the test with OV90, in the test with PA-1, in the test on SKOV3, in the test with Tov-21-G and with Tov112D was “inactive” in each case. In addition, the Potency entry with astro was “inactive”. Besides, the activity, negative = cell killing in test [1] (setting [2]) is -6.28%; in test [1] (setting [3]), -3.08%; in test [1] (setting [4]), -32.8%; in test [1] (setting [5]), -3.92%.

Take `CN(C)CC/C=C1/c2ccccc2COc2ccc(CC(=O)O)cc21`: the Potency result with JEG-3, in the test on OV90, with PA-1, with SKOV3, with Tov-21-G and in the test on Tov112D was “inactive” throughout. Besides, the Potency result in the test on astro was “inactive”. The activity, negative = cell killing was -11.5% in test [1] (setting [2]), 1.66% in test [1] (setting [3]), -15.4% in test [1] (setting [4]) and 4.5% in test [1] (setting [5]).

Values taken from PubChem BioAssay (NCATS).
